Screens: PubChem BioAssay, several laboratories
sPLA2-III inh: Blocks human group III sPLA2 activity. QFRET BODIPY PC-A2 liposome hydrolysis, fluorescence. Q9NZ20. 370,000 tested, 0.56% active. inhibition, % at 12.2 µM;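 active = inhibition above mean plus 3 SD of compounds lying within the high and low control bounds, cut at about 19% in these data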;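 note: 0% = median of test compound wells and 100% = no enzyme DMSO wells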
KLK7 zymogen act: activators of human kallikrein-7 zymogen; P49862; purified proKLK7, EDANS-DABCYL substrate fluorescence; 100% is mature enzyme control, 0% vehicle; activation, % at 7 µM; 370,000 tested, 0.9% active; AID 652039;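 active = activation above the mean of all tested compounds plus 3 SD, computed per campaign excluding outliers beyond control limits, cut at about 13% in these data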
Target sequence (P49862 whole entry, looked up): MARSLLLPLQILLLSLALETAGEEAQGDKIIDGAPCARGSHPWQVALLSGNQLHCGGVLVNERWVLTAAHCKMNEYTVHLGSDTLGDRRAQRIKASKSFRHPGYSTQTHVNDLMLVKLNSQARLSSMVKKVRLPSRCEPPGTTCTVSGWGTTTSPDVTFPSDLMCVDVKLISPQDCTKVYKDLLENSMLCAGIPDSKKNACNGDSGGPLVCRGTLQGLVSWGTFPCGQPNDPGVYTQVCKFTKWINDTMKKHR
NRP1-CendR mod: alters CendR peptide binding to human NRP-1; AID 602438; inhibition, % at 25 µM; 360,000 tested, 0.85% active; O14786; FAM-RPARPAR peptide binding to NRP-1, fluorescence polarization;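 active = inhibition or corrected inhibition above about 18%, plus a signal ratio from 0.5 to 1.5, limit read from the data, passing the limit was not always enough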
ADAM17 inh: inhibitors of human ADAM17 | 370,000 tested, 0.83% active | P78536 | recombinant ADAM17, EDANS/DABCYL FRET peptide cleavage | inhibition, % at 6.95 µM;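 active = inhibition above the mean of compounds lying between control limits plus 3 SD, set per campaign, cut at about 8.5% in these data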;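 note: 0% = DMSO-only wells as the low control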
ADAM10 inh: inhibitors of human ADAM10. 370,000 tested, 0.62% active. recombinant ADAM10, EDANS/DABCYL FRET peptide cleavage, 3 h. AID 720582. inhibition, % at 7 µM;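 active = inhibition above a per-campaign cutoff equal to the mean of compounds falling between control-based bounds plus 3 SD, cut at about 20% in these data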;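 note: 0% = DMSO wells while the 100% control is not disclosed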
ADAM10 confirm: human ADAM10 inhibition, confirmation. shares compounds with ADAM10 inh. inhibition, % at 6.95 µM. AID 743208. 2,100 tested, 1% active. ADAM10 QFRET peptide cleavage, EDANS fluorescence;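 active = inhibition above about 20% chosen separately for each screening run, limit read from the data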;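 note: 0% = DMSO wells and 100% = marimastat wells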
ADAM17 counter: counter-screen for ADAM10 exosite inhibitors: inhibitors of human ADAM17. 2,100 tested, 0.5% active. shares compounds with ADAM10 inh. inhibition, % at 6.95 µM. ADAM17 QFRET peptide cleavage, EDANS fluorescence;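 active = mean triplicate inhibition above the solvent-only control wells' mean plus 3 SD, cut at about 12% in these data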;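 note: 0% = DMSO wells and 100% = marimastat wells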
ADAM10 ctr: ADAM10 inhibition, counter-screen for ADAM17 exosite hits. shares compounds with ADAM17 inh. recombinant ADAM10, EDANS/DABCYL FRET peptide cleavage, 3 h. inhibition, % at 6.95 µM. 2,900 tested, 47% active. AID 743256;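 active = mean inhibition over the triplicate runs exceeds the activity threshold set in the earlier primary screen, cut at about 20% in these data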;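 note: 0% = DMSO wells and 100% = marimastat wells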
ADAM17 confirm: human ADAM17 inhibition, confirmation; shares compounds with ADAM17 inh; recombinant ADAM17, EDANS/DABCYL QFRET peptide cleavage; inhibition, % at 6.95 µM; 2,900 tested, 65% active; AID 743257;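 active = mean inhibition across replicates above the hit cutoff set in the primary screen, cut at about 8.5% in these data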;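 note: 0% = DMSO wells and 100% = marimastat wells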
* hit, by the source's call; ! = not active in a repeat. An excerpt weighted towards active compounds, which were near 3.4% of everything screened.

Cc1ccc(NC(=O)c2cc(S(=O)(=O)NCCc3ccccc3)ccc2F)cc1Cl was read as sPLA2-III inh -28, KLK7 zymogen act 0, NRP1-CendR mod 2, ADAM17 inh 16*, ADAM10 inh 23*, ADAM10 confirm 10, ADAM17 counter 3, ADAM10 ctr 24* and ADAM17 confirm 14*.
CC(C)C[C@H](NC(=O)c1nc[nH]c1C(=O)NC1CCN(C(=O)OC(C)(C)C)CC1)C(=O)OCc1ccccc1 was read as sPLA2-III inh -6, KLK7 zymogen act 0, NRP1-CendR mod 2, ADAM17 inh 16*, ADAM10 inh 37*, ADAM10 confirm 9, ADAM17 counter 3, ADAM10 ctr 29* and ADAM17 confirm 16*.
`COc1cc(C(=O)Nc2ccc(S(=O)(=O)N3CCc4ccccc43)cc2)cc(OC)c1OC` gave sPLA2-III inh -31, KLK7 zymogen act 1, NRP1-CendR mod 3, ADAM17 inh 11*, ADAM10 inh 26*, ADAM10 confirm 6, ADAM17 counter 2, ADAM10 ctr 26* and ADAM17 confirm 16*.
Screening Cc1ccc(-c2csc(N)n2)cc1 returned sPLA2-III inh 0, KLK7 zymogen act 0, NRP1-CendR mod 1, ADAM17 inh -3 and ADAM10 inh -3.
`COC(=O)Cc1c(C)c2ccc(OCC(=O)N3CCC(C)CC3)c(C)c2oc1=O` gave sPLA2-III inh 0, KLK7 zymogen act 3, NRP1-CendR mod 5, ADAM17 inh -226 and ADAM10 inh inactive.
N#Cc1cc2ccccc2nc1SCC(=O)Nc1ccc(S(=O)(=O)N2CCCC2)cc1 was read as sPLA2-III inh -4, KLK7 zymogen act -57, NRP1-CendR mod 1, ADAM17 inh 12*, ADAM10 inh 29*, ADAM10 confirm 6, ADAM17 counter 4, ADAM10 ctr -6 and ADAM17 confirm 2.
`CCN(C)C(=O)CNc1nnnn1-c1ccccc1` gave sPLA2-III inh 0, KLK7 zymogen act 1, ADAM17 inh 1 and ADAM10 inh 0.
For COc1ccc(NS(=O)(=O)c2ccc(NC(=S)NC(=O)C(C)C)cc2)cc1 the results were sPLA2-III inh -16, KLK7 zymogen act 0, NRP1-CendR mod -6, ADAM17 inh 12*, ADAM10 inh 30*, ADAM10 confirm 1, ADAM17 counter 1, ADAM10 ctr 11 and ADAM17 confirm 9.1*.
`O=C(Nc1cccc(Cl)c1)c1cc(S(=O)(=O)NCCc2ccc(Cl)cc2)ccc1F` gave sPLA2-III inh -24, KLK7 zymogen act 0, NRP1-CendR mod -7, ADAM17 inh 13*, ADAM10 inh 29*, ADAM10 confirm 11, ADAM17 counter 4, ADAM10 ctr 34* and ADAM17 confirm 17*.
For COc1cc(O)c(CC=C(C)C)c(O)c1C(=O)CCc1ccc(O)cc1 the results were sPLA2-III inh -29, KLK7 zymogen act 1, NRP1-CendR mod -22, ADAM17 inh 12*, ADAM10 inh 24*, ADAM10 confirm 10, ADAM17 counter 2, ADAM10 ctr 52* and ADAM17 confirm 26*.
`CCOC(=O)[C@]12CCCC=C1N(Cc1cccc3ccccc13)C(=O)[C@H](CC(=O)NCc1cccs1)C2` gave sPLA2-III inh -17, KLK7 zymogen act 0, NRP1-CendR mod -13, ADAM17 inh 10*, ADAM10 inh 27*, ADAM10 confirm 4, ADAM17 counter 2, ADAM10 ctr 26* and ADAM17 confirm 16*.
COC(=O)[C@H](CC(C)C)N(CCCc1cn(Cc2ccccc2)nn1)S(=O)(=O)c1ccc(F)cc1Br was read as sPLA2-III inh -13, KLK7 zymogen act 0, ADAM17 inh 7 and ADAM10 inh 16.
For COC(=O)[C@]12C[C@H](CC(=O)N3CCCC3)C(=O)N(CCc3ccc(OC)c(OC)c3)C1=C[C@H](C1CCCC1)O[C@@H]2C the results were sPLA2-III inh 8, KLK7 zymogen act 0, ADAM17 inh -4 and ADAM10 inh -4.
O=S(=O)(/N=C(/Nc1ccc(Cl)c(S(=O)(=O)Nc2ccccc2Cl)c1)c1ccc(F)cc1)c1ccccc1 was read as sPLA2-III inh -43, KLK7 zymogen act 0, NRP1-CendR mod 2, ADAM17 inh 12*!, ADAM10 inh 22*!, ADAM10 confirm 7, ADAM17 counter 2, ADAM10 ctr 36* and ADAM17 confirm 18*.
CN1CCCC1CCSc1ncccc1-c1nc2ccccc2[nH]1 (stereo not given) was read as sPLA2-III inh 1, KLK7 zymogen act 1, ADAM17 inh -27 and ADAM10 inh -90.
Screening COC(=O)[C@]12C[C@H](CC(=O)NCc3ccccc3)C(=O)N(CCc3ccc(OC)c(OC)c3)C1=C[C@H](C(C)C)O[C@@H]2C1CC1 returned sPLA2-III inh -12, KLK7 zymogen act 0, ADAM17 inh -6 and ADAM10 inh -3.
Screening C[C@@H]1CN([C@H](C)CO)C(=O)c2cc(NC(=O)Nc3ccc(F)cc3)ccc2O[C@@H](C)CCCCO[C@H]1CN(C)S(=O)(=O)c1ccc(Cl)cc1 returned sPLA2-III inh -40, KLK7 zymogen act 0, NRP1-CendR mod 14, ADAM17 inh 13*, ADAM10 inh 32*, ADAM10 confirm 9, ADAM17 counter 4, ADAM10 ctr 34* and ADAM17 confirm 17*.
O[C@H](COc1cccc(Br)c1)CN1CCC(C(O)(c2ccccc2)c2ccccc2)CC1 was read as sPLA2-III inh -13, KLK7 zymogen act 0, ADAM17 inh 6 and ADAM10 inh 11.
For Cc1cccc(Nc2nc(N)c([N+](=O)[O-])c(NCc3ccco3)n2)c1 the results were sPLA2-III inh -32, KLK7 zymogen act -1, NRP1-CendR mod 7, ADAM17 inh 16*, ADAM10 inh 31*, ADAM10 confirm 2, ADAM17 counter 1, ADAM10 ctr 20* and ADAM17 confirm 10*.
